{"source": "PubChem BioAssay (NCI)", "key": {"[1]": {"experiment": "NCI Yeast Anticancer Drug Screen. Data for the rad52 strain (AID 147);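 note: 0% = growth of vehicle-treated control cultures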", "conditions": "S. cerevisiae rad52 mutant growth inhibition, hits give high values", "outline": "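Vehicle-treated cultures served as the reference for growth inhibition of compound-exposed yeast bearing a DNA repair mutation.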"}, "[2]": {"experiment": "NCI Yeast Anticancer Drug Screen. Data for the wt1 strain (AID 149);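 note: 0% = growth of vehicle-treated wt1 cultures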", "conditions": "S. cerevisiae wt1 strain (SPY 50644) growth inhibition, hits give high values", "outline": "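Measured: growth of wt1 yeast under compound versus vehicle treatment, reported as inhibition.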"}, "[3]": {"experiment": "NCI Yeast Anticancer Drug Screen. Data for the rad50EPP+ strain (AID 151);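 note: 0% = growth of vehicle-treated control cultures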", "conditions": "S. cerevisiae rad50 mutant strain, hits give high values", "outline": "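In this screen, rad50EPP+ yeast were exposed to compounds. Growth inhibition was scored against vehicle-treated controls.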"}, "[4]": {"experiment": "NCI Yeast Anticancer Drug Screen. Data for the rad50 strain (AID 155);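 note: 0% = growth of vehicle-only cultures of the same strain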", "conditions": "S. cerevisiae rad50 strain growth inhibition, hits give high values", "outline": "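Growth of the mutant yeast was measured after compound exposure and referenced to vehicle-treated cultures.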"}, "[5]": {"experiment": "NCI Yeast Anticancer Drug Screen. Data for the mec2-1 strain (AID 157)", "conditions": "S. cerevisiae mec2-1 strain, hits give high values", "outline": "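Vehicle-treated cultures served as reference for growth inhibition of compound-exposed mec2-1 yeast.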"}, "[6]": {"experiment": "NCI Yeast Anticancer Drug Screen. Data for the rad14 strain (AID 159);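 note: 0% = growth of vehicle-treated control cultures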", "conditions": "S. cerevisiae rad14 strain growth inhibition, hits give high values", "outline": "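Here, inhibition of yeast growth was measured after compound exposure, using a strain with a genetic defect in DNA damage repair and vehicle-treated cultures as the reference.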"}, "[7]": {"experiment": "NCI Yeast Anticancer Drug Screen. Data for the sgs1 mgt1 strain (AID 161);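 note: 0% = growth of cultures given vehicle only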", "conditions": "S. cerevisiae sgs1 mgt1 strain, hits give high values", "outline": "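Genetically altered yeast, compound exposure, growth inhibition relative to vehicle.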"}, "[8]": {"experiment": "NCI Yeast Anticancer Drug Screen. Data for the CLN2oe strain (AID 163);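 note: 0% = growth of vehicle-only control cultures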", "conditions": "S. cerevisiae CLN2oe strain, hits give high values", "outline": "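Inhibition relative to vehicle-treated yeast is reported. Cells: strain with genetic alteration in cell-cycle control, grown with compound.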"}, "[9]": {"experiment": "NCI Yeast Anticancer Drug Screen. Data for the cln2 rad14 strain (AID 165);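 note: 0% = growth equal to vehicle treated cultures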", "conditions": "S. cerevisiae cln2 rad14 strain, hits give high values", "outline": "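Each compound was tested on cln2 rad14 yeast. Inhibition of growth was calculated against vehicle-exposed controls.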"}, "[10]": {"experiment": "NCI Yeast Anticancer Drug Screen. Data for the bub3 strain (AID 167)", "conditions": "S. cerevisiae bub3 mutant strain, hits give high values", "outline": "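Whole-cell yeast assay. The mutant strain was incubated with compounds, and growth inhibition was determined by comparison with vehicle-treated cells.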"}, "[11]": {"experiment": "NCI Yeast Anticancer Drug Screen. Data for the wt2 strain (AID 169);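 note: 0% = growth of vehicle-treated yeast cultures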", "conditions": "S. cerevisiae wt2 strain growth inhibition, hits give high values", "outline": "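Inhibition of yeast growth was determined after compound treatment, normalised to controls receiving only vehicle.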"}, "[12]": {"experiment": "NCI Yeast Anticancer Drug Screen. Data for the mlh1 strain (AID 171);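 note: 0% = growth of vehicle-treated control cultures of the same strain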", "conditions": "S. cerevisiae mlh1 strain growth inhibition, hits give high values", "outline": "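Vehicle-normalised growth inhibition of a repair- or checkpoint-altered yeast strain following compound treatment.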"}, "[13]": {"experiment": "NCI Yeast Anticancer Drug Screen. Data for the sgs1 strain (AID 173);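 note: 0% = growth of vehicle-only control cultures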", "conditions": "S. cerevisiae sgs1 mutant, hits give high values", "outline": "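Screen format: yeast with repair or checkpoint alterations, compound exposure, growth read relative to vehicle.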"}, "[14]": {"experiment": "NCI Yeast Anticancer Drug Screen. Data for the mlh1 rad18 strain (AID 175)", "conditions": "S. cerevisiae mlh1 rad18 strain growth inhibition, hits give high values", "outline": "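Vehicle-treated cultures served as the reference for growth inhibition in a yeast strain carrying DNA damage repair alterations exposed to each compound.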"}, "[15]": {"experiment": "NCI Yeast Anticancer Drug Screen. Data for the rad18 strain (AID 177)", "conditions": "S. cerevisiae rad18 mutant growth inhibition, hits give high values", "outline": "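Test articles were incubated with altered yeast defective in DNA damage repair. Results are given as inhibition of growth versus vehicle.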"}, "[16]": {"conditions": "at 5.0 µM (retest, dose inferred, filed as 0.5)"}, "[17]": {"conditions": "at 50.0 µM (retest, dose inferred, filed as 5.0)"}}, "note": "The panel holds about 79,000 compounds, 15% with a hit somewhere; the sample as a whole holds those more often. Unmarked numbers belong to inactive results. Calls of active or inactive are those of the source. Cut-off read from the data, not from the text of the source: active = growth inhibition above about 70%; inactive = the rest."}
{"smiles": "Nc1ccc2c(c1)sc1ccccc12", "values": [{"measurement": "growth inhibition", "setting": "[1]; at 1.2 µM", "value": -3, "unit": "%"}, {"measurement": "growth inhibition", "setting": "[1]; at 3.7 µM", "value": 2, "unit": "%"}, {"measurement": "growth inhibition", "setting": "[1]; at 11.0 µM", "value": 3, "unit": "%"}, {"measurement": "growth inhibition", "setting": "[1]; at 33.0 µM", "value": 30, "unit": "%"}, {"measurement": "growth inhibition", "setting": "[1]; at 100.0 µM", "value": "99% (active)"}, {"measurement": "growth inhibition", "setting": "[2]; at 1.2 µM", "value": -5, "unit": "%"}, {"measurement": "growth inhibition", "setting": "[2]; at 3.7 µM", "value": -7, "unit": "%"}, {"measurement": "growth inhibition", "setting": "[2]; at 11.0 µM", "value": -10, "unit": "%"}, {"measurement": "growth inhibition", "setting": "[2]; at 33.0 µM", "value": -11, "unit": "%"}, {"measurement": "growth inhibition", "setting": "[2]; at 100.0 µM", "value": "99% (active)"}, {"measurement": "growth inhibition", "setting": "[3]; at 1.2 µM", "value": 1, "unit": "%"}, {"measurement": "growth inhibition", "setting": "[3]; at 3.7 µM", "value": 13, "unit": "%"}, {"measurement": "growth inhibition", "setting": "[3]; at 11.0 µM", "value": 38, "unit": "%"}, {"measurement": "growth inhibition", "setting": "[3]; at 33.0 µM", "value": "89% (active)"}, {"measurement": "growth inhibition", "setting": "[3]; at 100.0 µM", "value": "98% (active)"}, {"measurement": "growth inhibition", "setting": "[4]; at 1.2 µM", "value": -20, "unit": "%"}, {"measurement": "growth inhibition", "setting": "[4]; at 3.7 µM", "value": -1, "unit": "%"}, {"measurement": "growth inhibition", "setting": "[4]; [16]", "value": -153, "unit": "%"}, {"measurement": "growth inhibition", "setting": "[4]; at 11.0 µM", "value": 9, "unit": "%"}, {"measurement": "growth inhibition", "setting": "[4]; at 33.0 µM", "value": 46, "unit": "%"}, {"measurement": "growth inhibition", "setting": "[4]; [17]", "value": 54, "unit": "%"}, {"measurement": "growth inhibition", "setting": "[4]; at 50.0 µM", "value": "85.4% (active)"}, {"measurement": "growth inhibition", "setting": "[4]; at 100.0 µM", "value": "99% (active)"}, {"measurement": "growth inhibition", "setting": "[5]; at 1.2 µM", "value": 1, "unit": "%"}, {"measurement": "growth inhibition", "setting": "[5]; at 3.7 µM", "value": 0, "unit": "%"}, {"measurement": "growth inhibition", "setting": "[5]; [16]", "value": -52, "unit": "%"}, {"measurement": "growth inhibition", "setting": "[5]; at 11.0 µM", "value": -6, "unit": "%"}, {"measurement": "growth inhibition", "setting": "[5]; at 33.0 µM", "value": 4, "unit": "%"}, {"measurement": "growth inhibition", "setting": "[5]; [17]", "value": -24, "unit": "%"}, {"measurement": "growth inhibition", "setting": "[5]; at 50.0 µM", "value": 33, "unit": "%"}, {"measurement": "growth inhibition", "setting": "[5]; at 100.0 µM", "value": "99% (active)"}, {"measurement": "growth inhibition", "setting": "[6]; at 1.2 µM", "value": -3, "unit": "%"}, {"measurement": "growth inhibition", "setting": "[6]; at 3.7 µM", "value": -6, "unit": "%"}, {"measurement": "growth inhibition", "setting": "[6]; at 11.0 µM", "value": -1, "unit": "%"}, {"measurement": "growth inhibition", "setting": "[6]; at 33.0 µM", "value": 15, "unit": "%"}, {"measurement": "growth inhibition", "setting": "[6]; at 100.0 µM", "value": "98% (active)"}, {"measurement": "growth inhibition", "setting": "[7]; [16]", "value": -68, "unit": "%"}, {"measurement": "growth inhibition", "setting": "[7]; [17]", "value": 40, "unit": "%"}, {"measurement": "growth inhibition", "setting": "[7]; at 50.0 µM", "value": 63.1, "unit": "%"}, {"measurement": "growth inhibition", "setting": "[8]; at 1.2 µM", "value": -2, "unit": "%"}, {"measurement": "growth inhibition", "setting": "[8]; at 3.7 µM", "value": -5, "unit": "%"}, {"measurement": "growth inhibition", "setting": "[8]; at 11.0 µM", "value": -3, "unit": "%"}, {"measurement": "growth inhibition", "setting": "[8]; at 33.0 µM", "value": -5, "unit": "%"}, {"measurement": "growth inhibition", "setting": "[8]; at 100.0 µM", "value": "95% (active)"}, {"measurement": "growth inhibition", "setting": "[9]; [16]", "value": -60, "unit": "%"}, {"measurement": "growth inhibition", "setting": "[9]; [17]", "value": -50, "unit": "%"}, {"measurement": "growth inhibition", "setting": "[9]; at 50.0 µM", "value": -13.4, "unit": "%"}, {"measurement": "growth inhibition", "setting": "[10]; at 1.2 µM", "value": -6, "unit": "%"}, {"measurement": "growth inhibition", "setting": "[10]; at 3.7 µM", "value": -4, "unit": "%"}, {"measurement": "growth inhibition", "setting": "[10]; [16]", "value": -59, "unit": "%"}, {"measurement": "growth inhibition", "setting": "[10]; at 11.0 µM", "value": 3, "unit": "%"}, {"measurement": "growth inhibition", "setting": "[10]; at 33.0 µM", "value": 18, "unit": "%"}, {"measurement": "growth inhibition", "setting": "[10]; [17]", "value": 40, "unit": "%"}, {"measurement": "growth inhibition", "setting": "[10]; at 50.0 µM", "value": "92.5% (active)"}, {"measurement": "growth inhibition", "setting": "[10]; at 100.0 µM", "value": "99% (active)"}, {"measurement": "growth inhibition", "setting": "[11]; at 1.2 µM", "value": -1, "unit": "%"}, {"measurement": "growth inhibition", "setting": "[11]; at 3.7 µM", "value": -2, "unit": "%"}, {"measurement": "growth inhibition", "setting": "[11]; at 11.0 µM", "value": -4, "unit": "%"}, {"measurement": "growth inhibition", "setting": "[11]; at 33.0 µM", "value": 0, "unit": "%"}, {"measurement": "growth inhibition", "setting": "[11]; at 100.0 µM", "value": "99% (active)"}, {"measurement": "growth inhibition", "setting": "[12]; at 1.2 µM", "value": 9, "unit": "%"}, {"measurement": "growth inhibition", "setting": "[12]; at 3.7 µM", "value": -4, "unit": "%"}, {"measurement": "growth inhibition", "setting": "[12]; at 11.0 µM", "value": -5, "unit": "%"}, {"measurement": "growth inhibition", "setting": "[12]; at 33.0 µM", "value": 21, "unit": "%"}, {"measurement": "growth inhibition", "setting": "[12]; at 100.0 µM", "value": "99% (active)"}, {"measurement": "growth inhibition", "setting": "[13]; at 1.2 µM", "value": -1, "unit": "%"}, {"measurement": "growth inhibition", "setting": "[13]; at 3.7 µM", "value": -1, "unit": "%"}, {"measurement": "growth inhibition", "setting": "[13]; at 11.0 µM", "value": -2, "unit": "%"}, {"measurement": "growth inhibition", "setting": "[13]; at 33.0 µM", "value": 46, "unit": "%"}, {"measurement": "growth inhibition", "setting": "[13]; at 100.0 µM", "value": "99% (active)"}, {"measurement": "growth inhibition", "setting": "[14]; [16]", "value": -122, "unit": "%"}, {"measurement": "growth inhibition", "setting": "[14]; [17]", "value": 38, "unit": "%"}, {"measurement": "growth inhibition", "setting": "[14]; at 50.0 µM", "value": "94.2% (active)"}, {"measurement": "growth inhibition", "setting": "[15]; at 1.2 µM", "value": 0, "unit": "%"}, {"measurement": "growth inhibition", "setting": "[15]; at 3.7 µM", "value": 6, "unit": "%"}, {"measurement": "growth inhibition", "setting": "[15]; at 11.0 µM", "value": 27, "unit": "%"}, {"measurement": "growth inhibition", "setting": "[15]; at 33.0 µM", "value": 56, "unit": "%"}, {"measurement": "growth inhibition", "setting": "[15]; at 100.0 µM", "value": "99% (active)"}]}
